Screening data from PubChem.
Hits are enriched below; roughly 2.4% of the tested compounds scored in any of these assays.
D2 ag-1: Beta-Arrestin HTS for Positive Allosteric Modulators of the Human D2 Dopamine Receptor: Agonists. activation, % (concentration not given with the values). DiscoveRx PathHunter D2 beta-arrestin, luminescence, 90 min; 100% = 57 uM dopamine signal. D(2) dopamine receptor (Homo sapiens), P14416. 0.084% of 360,000 active. AID 624465, 2012; in the data active = activation above about 40%; inconclusive = between about 15% and that limit
Target sequence (P14416 whole entry, looked up): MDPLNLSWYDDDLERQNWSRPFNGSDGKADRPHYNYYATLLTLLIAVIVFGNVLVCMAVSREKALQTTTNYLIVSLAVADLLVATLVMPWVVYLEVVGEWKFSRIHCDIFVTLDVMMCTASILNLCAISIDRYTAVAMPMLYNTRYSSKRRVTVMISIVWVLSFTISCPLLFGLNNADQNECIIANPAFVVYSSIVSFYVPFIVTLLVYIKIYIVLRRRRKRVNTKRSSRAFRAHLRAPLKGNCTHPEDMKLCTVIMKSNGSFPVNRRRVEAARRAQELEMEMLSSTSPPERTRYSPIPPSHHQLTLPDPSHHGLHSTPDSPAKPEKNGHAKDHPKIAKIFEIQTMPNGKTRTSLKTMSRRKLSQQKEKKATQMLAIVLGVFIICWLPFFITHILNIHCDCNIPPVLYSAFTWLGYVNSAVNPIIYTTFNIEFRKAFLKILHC
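Agonist mode: compounds alone added to overnight-plated D2 PathHunter cells for 90 min at 37 C, with 57 uM final dopamine (EC100) defining full response. Beta-arrestin recruitment detected by chemiluminescent reagent, read after 1 h at ambient temperature.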
D2 antagonist: HTS Assay for Allosteric Antagonists of the Human D2 Dopamine Receptor: Primary Screen for Antagonists; AID 485344, 2010; inhibition, % at 10 µM; HEK293 TREx D2 cells, calcium flux, dopamine EC80; 2% of 340,000 active; D(2) dopamine receptor (Homo sapiens), P14416; in the data active = inhibition above about 30%; inactive = below that, where a call was filed; also: 0% is about no effect
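Measurement of antagonist activity uses fluorescent calcium dye in inducible HEK293 T-REx D2 cells: 10 s baseline, compound addition with 180 s read, EC80 dopamine addition with a further 180 s read.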
D2 PAM-1: Beta-Arrestin HTS for Positive Allosteric Modulators of the Human D2 Dopamine Receptor: Potentiators | D(2) dopamine receptor (Homo sapiens), P14416 | potentiation, % (concentration not given with the values) | 0.23% of 360,000 active | DiscoveRx D2 beta-arrestin cells, luminescence, 90 min; 100% = 57 uM dopamine signal; in the data active = potentiation above about 50%; inconclusive = mostly about 30% to 49%
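PathHunter D2 cells, attached overnight at 37 deg C, received compound in DMSO plus dopamine at EC20 (50 nM final) for 90 min at 37 deg C. Beta-arrestin recruitment was read as luminescence after 1 h with detection reagent at ambient temperature.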
D2 ag-2: HTS Assay for Allosteric Agonists of the Human D2 Dopamine Receptor: Primary Screen for Agonists. D(2) dopamine receptor (Homo sapiens), P14416. HEK293 T-REx D2 cells, calcium flux agonist mode. activation, % at 2 µM. 0.53% of 340,000 active. AID 485358, 2010;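 active = activation over 3 SD above normal in the single-dose calcium agonist read, cut at about 30% in these data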; also: 0% is about no effect
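Tetracycline-induced HEK293 T-REx cells with force-coupled D2 receptor, plated overnight at 30 C, loaded with no-wash calcium dye. After a 10 s baseline, compound was pin-added and calcium flux read kinetically for 180 s; calcium rises flagged agonists.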
D2 PAM-2: HTS Assay for Positive Allosteric Modulators of the Human D2 Dopamine Receptor: Primary Screen for Potentiators. D(2) dopamine receptor (Homo sapiens), P14416. HEK293 T-REx D2, calcium flux, EC20 dopamine potentiation. potentiation, % at 10 µM. 0.34% of 340,000 active;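 active = potentiation over 3 SD above the plate norm, cut at about 30% in these data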; also: 0% is about no effect
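Using a no-wash calcium dye in inducible, force-coupled HEK293 Trex cells expressing D2, we tracked fluorescence each second for 180 s after compound, then for 180 s after EC20 dopamine to detect augmented signalling.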
Active calls of the source: *; u = inconclusive; x = no result shown.

SMILES	D2 ag-1	D2 antagonist	D2 PAM-1	D2 ag-2	D2 PAM-2
Cc1ccc2nc(NC(=O)CSc3ncc(C(=O)Nc4ccc(F)cc4)c(=O)n3C)sc2c1	x	x	x	-0.1	0.8
N/C(=N\OC(=O)c1ccc(Br)cc1)c1ccccc1	6.1	-6.2	13.3	-0.1	2.3
CCC(C)NS(=O)(=O)c1ccc(OCC(=O)NCC2CCCO2)cc1 (stereo not given)	0.5	-1.7	-1.7	-2.3	34.1*
COC(=O)c1ccc(/C=C/c2c(-c3ccc(OC)cc3)oc3ccccc23)cc1	0.2	47.0*	-3.7	0.7	4.0
O=C(Nc1ccc(NC(=O)C2CC2)nc1)c1cccc(F)c1	-4.2	-12.7	-20.0	-0.2	-5.9
O=C(Nc1ccccc1C(=O)O)c1cccc(NS(=O)(=O)c2ccc(Br)cc2)c1	2.6	x	81.7*	x	x
Cc1ccc(/C=C2\CCC3=C2OC(N)=C(C#N)C3c2ccc(C)cc2)cc1 (stereo not given)	-3.3	-35.3	7.2	72.3*	-5.0
COc1ccc(CNC(=O)C(C)OC(=O)c2cccs2)cc1 (stereo not given)	-4.4	-3.1	1.1	-0.2	32.8*
COc1cc(C)c(CN2CCC(Cc3ccccc3)CC2)cc1C	-5.0	x	-6.5	x	-19.2
Cc1cc(NC(=O)c2cc(-c3ccco3)on2)nn1Cc1ccc(Cl)cc1	-0.1	-4.0	-7.0	32.0*	-19.0
COc1cc(CNCCCN2CCOCC2)cc(Br)c1OCC(=O)N1CCCCC1	-2.7	32.3*	-5.5	0.0	7.5
CCCCCOc1ccc(C(=O)Nc2ccc(N3CCOCC3)cc2N2CCOCC2)cc1	-2.3	-12.4	-2.1	0.4	78.4*
Cc1ccc(/C=N/NC(=O)CNC(=O)c2cccc([N+](=O)[O-])c2C)o1	-5.7	2.5	-5.1	0.6	37.9*
Cc1cc2nc3n(c2cc1C)CC1CC(C(=O)NCC2CC2)N(C)C31 (stereo not given)	-1.0	-10.8	-12.6	-1.0	1.9
Cc1ccc(-n2nc3c(=O)n(CC(=O)NCCC(C)C)nc(C)c3c2C)cc1	x	x	x	-0.2	-14.9
Cc1cc(C)c(OCC(=O)N(Cc2cccc(F)c2)Cc2ccco2)c(C)c1	x	x	x	0.8	-4.7
COc1cccc(-c2nnc3sc(C4CCCCC4)nn23)c1	-1.8	4.1	-8.0	0.6	15.6
CC1CCN(c2ccc(C(F)(F)F)cc2N)CC1	-0.8	7.6	-8.1	-0.4	0.0
Cc1ccccc1-c1cc(C(=O)NCc2ccc3c(c2)OCO3)n(CC2CC(c3cccnc3)=NO2)n1 (stereo not given)	1.5	82.9*	-17.7	-1.9	6.0
CC(=O)N1c2ccc(S(=O)(=O)N3CCCCCC3)cc2CC1C(=O)NCc1ccccc1 (stereo not given)	x	x	x	0.5	-2.5
O=C(CSc1nc(C2CCCCC2)nc2ccccc12)NCc1ccco1	-3.0	66.7*	-2.5	-0.7	-9.7
O=C(O)CCc1ccc(-c2ccc(Cl)cc2)n1CC(=O)O	-3.3	8.6	-3.5	-0.1	8.9
O=C(NCCC1CCCCN1S(=O)(=O)c1ccccc1)C(=O)NCCN1CCOCC1 (stereo not given)	-9.3	-0.2	-21.1	0.6	-0.7
Cc1cc(=O)oc2c3c(cc(OCC(=O)NC(Cc4ccc(Cl)cc4)C(=O)O)c12)OC(C)(C)CC3 (stereo not given)	3.5	35.9*	-6.1	-0.7	-2.3
COC(=O)/C=c1/s/c(=C(/C#N)C(=O)N2CCCCC2)n(-c2ccccc2)c1=O	-5.0	-12.9	-6.3	0.9	-1.8
SMILES	D2 ag-1	D2 antagonist	D2 PAM-1	D2 ag-2	D2 PAM-2
COc1ccc(F)cc1NC(=O)C1CCN(c2nc(-c3ccc(OC)c(OC)c3)no2)CC1	x	x	x	0.9	-13.7
O=C(N/N=C/C=C\c1ccccc1[N+](=O)[O-])c1ccccn1	-3.6	81.4*	-15.8	-1.0	-21.3
O=C(CSC1=NCCN1)Nc1cccc([N+](=O)[O-])c1	-3.9	49.1*	-22.1	-0.4	-21.5
CSc1nnc(CCNS(=O)(=O)c2ccccc2Br)n1C	-1.7	33.6*	-1.6	0.6	-2.9
Cc1cccc(NC(=O)CN(C)C(=O)c2ccc3ccccc3n2)c1C	-8.5	30.1*	-17.0	-0.7	5.4
CN(CC(=O)Nc1cc(S(=O)(=O)N2CCCC2)ccc1Cl)Cc1ccc2c(c1)OCO2	-2.1	31.7*	-7.5	-0.6	-16.3
COc1ccc(C(=S)N2CCOCC2)cc1OC(=O)c1ccc([N+](=O)[O-])cc1	7.7	-9.6	14.2	1.5	16.5
Cc1cc(C)cc(NC(=O)CCC(=O)Nc2nnc(C(F)(F)F)s2)c1	-3.0	13.6	-2.0	0.0	7.6
CCN(CC)c1ccc(NC(=O)c2c(OC)cccc2OC)c(C)c1	-2.4	33.6*	-2.1	0.6	-10.9
COc1ccc(/C=C/CN2CCCC(CCC(=O)NCc3ccc(F)c(F)c3)C2)cc1 (stereo not given)	-0.6	-45.2	-15.4	0.2	-15.2
Cc1nc2nc(NCc3ccccc3Cl)[nH]n2c(=O)c1Cc1ccccc1	x	x	x	-1.0	4.3
CCOC(=O)N1CCC(NC(=O)CCCN2C(=O)CSc3ncccc32)CC1	-0.1	31.7*	8.8	-0.1	5.5
CCC(Oc1ccc(C)cc1)C(=O)Nc1ccc(S(=O)(=O)Nc2nccs2)cc1 (stereo not given)	-3.4	14.4	-5.7	2.2	41.8*
CCNc1nc(NCC)nc(N/N=C/c2ccc(O)c(O)c2)n1	13.6	43.6*	7.6	-0.3	2.3
CCn1ncc([N+](=O)[O-])c1C(=O)Nc1ccc(C)c(C)c1	-3.3	-14.1	-41.8	0.1	10.8
CCCS(=O)(=O)c1nc(S(=O)(=O)c2ccc(C)cc2)c(NCCCOC(C)C)s1	x	x	x	-1.2	12.3
Cc1ccc(-c2nc(CCNC(=O)C(=O)Nc3c(C)cccc3C)cs2)cc1	x	x	x	0.1	4.6
C/C(=N/O)c1c(O)c(C)c(-c2ccccc2)n(-c2ccccc2)c1=O	-2.1	-3.0	7.9	-0.1	8.8
CCn1c(=O)cc(OCC(=O)NCCCN2CC(C)CC(C)C2)c2ccccc21 (stereo not given)	-1.6	58.0*	-26.2	-0.4	-17.8
CC1CCC2(CC1)NC(=O)N(NC(=O)c1cccc(N(C)C)c1)C2=O (stereo not given)	1.9	33.5*	-0.5	0.0	-9.3
O=C(CCSc1ccc(Cl)cc1)NCc1ccncc1	-0.8	-2.6	-10.3	0.7	-1.7
Cc1cccc(NC(=O)Cn2c(=O)n(Cc3ccccc3)c(=O)c3sc4ccccc4c32)c1	x	x	x	-1.1	19.0
COc1cc(/C=N/NC(=O)c2ccncc2)cc(OC)c1OC	1.8	2.8	1.0	0.8	4.8
C=Cc1ccc(N=Cc2c(O)ccc3ccccc23)cc1	-1.4	43.5*	2.5	2.3	16.4
Oc1ccccc1N1CCN(Cc2ncc(-c3ccccc3)o2)CC1	-2.7	56.9*	-15.3	0.6	-34.7
